Measured values reported in the supplement of paper PMC8728848.
This is one part of a sample in which the strongest signals are shown more often than they occur.

Legend:
Assay in all cases: glycan array binding signal (z-score within array); higher = stronger binding
Conditions in all cases: glycan notation: IUPAC condensed, linker removed
[1] = target: Fuc(a1-2)Gal(b1-3)GalNAc(b1-3)Gal
Method in brief: (§1)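 The binding signal is a Z-score computed within each array. Data were drawn from 3228 arrays in the Consortium for Functional Glycomics database, restricted to those with a known protein sequence. Scores were averaged over arrays of the same protein sequence at different concentrations or buffers, and over linkers, and negative values can be taken as non-binding.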

[2] = target: Fuc(a1-2)Gal(b1-3)[Fuc(a1-4)]GlcNAc(b1-3)[Fuc(a1-3)[Gal(b1-4)]GlcNAc(b1-6)]Gal(b1-4)Glc
Method in brief: as §1

[3] = target: Fuc(a1-2)[GalNAc(a1-3)]Gal(b1-3)GalNAc(b1-3)Gal(a1-4)Gal(b1-4)Glc
Method in brief: as §1

[4] = target: Fuc(a1-2)[GalNAc(a1-3)]Gal(b1-4)[Fuc(a1-3)]GlcNAc
Method in brief: as §1

[5] = target: Fuc(a1-3)[Gal(b1-4)]Glc6S
Method in brief: as §1

[6] = target: Fuc(a1-3)[Gal(b1-4)]GlcNAc(b1-6)GalNAc
Method in brief: as §1

[7] = target: Gal(a1-3)Gal(b1-3)GlcNAc(b1-6)GalNAc
Method in brief: as §1

Gal(a1-3)Gal(b1-4)GlcNAc = target: Gal(a1-3)Gal(b1-4)GlcNAc
Method in brief: as §1

[8] = target: Gal(a1-3)Gal(b1-4)[Fuc(a1-3)]GlcNAc
Method in brief: as §1

Gal(a1-3)GalNAc = target: Gal(a1-3)GalNAc
Method in brief: as §1

[9] = target: Gal(a1-3)[Gal(a1-4)]Gal(b1-4)GlcNAc
Method in brief: as §1

Gal(a1-4)Gal(b1-4)Glc = target: Gal(a1-4)Gal(b1-4)Glc
Method in brief: as §1

Gal(b1-3)Gal = target: Gal(b1-3)Gal
Method in brief: as §1

Gal(b1-3)GalNAc(b1-3)Gal = target: Gal(b1-3)GalNAc(b1-3)Gal
Method in brief: as §1

[10] = target: Gal(b1-3)GalNAc(b1-4)Gal(b1-4)Glc
Method in brief: as §1

[11] = target: Gal(b1-3)GlcNAc(b1-2)Man(a1-3)[Gal(b1-3)GlcNAc(b1-2)Man(a1-6)]Man(b1-4)GlcNAc(b1-4)[Fuc(a1-6)]GlcNAc
Method in brief: as §1

[12] = target: Gal(b1-3)[GlcNAc(b1-6)]GalNAc
Method in brief: as §1

Gal(b1-4)GlcNAc = target: Gal(b1-4)GlcNAc
Method in brief: as §1

[13] = target: Gal(b1-4)GlcNAc(b1-2)Man(a1-3)[Gal(b1-4)GlcNAc(b1-2)Man(a1-6)][Gal(b1-4)GlcNAc(b1-4)]Man(b1-4)GlcNAc(b1-4)[Fuc(a1-6)]GlcNAc
Method in brief: as §1

[14] = target: Gal(b1-4)GlcNAc(b1-2)Man(a1-6)Man(b1-4)GlcNAc(b1-4)GlcNAc
Method in brief: as §1

[15] = target: Gal(b1-4)GlcNAc(b1-2)[Gal(b1-4)GlcNAc(b1-6)]Man(a1-6)[GlcNAc(b1-4)][Gal(b1-4)GlcNAc(b1-2)Man(a1-3)]Man(b1-4)GlcNAc(b1-4)GlcNAc
Method in brief: as §1

[16] = target: Gal(b1-4)GlcNAc(b1-3)Gal(b1-4)GlcNAc(b1-3)Gal(b1-4)GlcNAc(b1-2)[Gal(b1-4)GlcNAc(b1-3)Gal(b1-4)GlcNAc(b1-3)Gal(b1-4)GlcNAc(b1-6)]Man(a1-6)[Gal(b1-4)GlcNAc(b1-3)Gal(b1-4)GlcNAc(b1-3)Gal(b1-4)GlcNAc(b1-2)Man(a1-3)]Man(b1-4)GlcNAc(b1-4)[Fuc(a1-6)]GlcNAc
Method in brief: as §1

[17] = target: Gal(b1-4)GlcNAc(b1-3)[GlcNAc(b1-6)]Gal(b1-4)GlcNAc
Method in brief: as §1

Gal3S(b1-3)GalNAc = target: Gal3S(b1-3)GalNAc
Method in brief: as §1

[18] = target: Gal3S(b1-4)[Fuc(a1-3)]Glc6S
Method in brief: as §1

Gal4S6S(b1-4)GlcNAc = target: Gal4S6S(b1-4)GlcNAc
Method in brief: as §1

GalNAc(b1-3)Gal = target: GalNAc(b1-3)Gal
Method in brief: as §1

GalNAc(b1-4)GlcNAc = target: GalNAc(b1-4)GlcNAc
Method in brief: as §1

[19] = target: GalNAc(b1-4)GlcNAc(b1-2)Man(a1-3)[GalNAc(b1-4)GlcNAc(b1-2)Man(a1-6)]Man(b1-4)GlcNAc(b1-4)GlcNAc
Method in brief: as §1

B1: HFR-3 (Triticum aestivum) (protein)
chain: MKGLLLCALALAFAAVTTHAQLQSCPTRCGKQADGMECPNNLCCSKDGYCGLGVDYCSAGAGCQSGACYDNKICGAQANGTLCRNNHCCSSGGRCGYGREYCSNGCQGGPCWADLKCGHLDNGKLCPNNLCCSQYGYCGLGPEFCGTGCQNGACSTDKPCGNKANGAPCTNNYCCSQYGSCGLGKDYCGTGCQNGACN
- glycan array binding signal (z-score) [1]: -0.52
- glycan array binding signal (z-score) [2]: -0.893
- glycan array binding signal (z-score) [3]: -1.32
- glycan array binding signal (z-score) [4]: -0.585
- glycan array binding signal (z-score) [5]: -1.23
- glycan array binding signal (z-score) [6]: -1.31
- glycan array binding signal (z-score) [7]: -0.577
- glycan array binding signal (z-score) (Gal(a1-3)Gal(b1-4)GlcNAc): 0.079
- glycan array binding signal (z-score) [8]: -0.409
- glycan array binding signal (z-score) (Gal(a1-3)GalNAc): 2.1
- glycan array binding signal (z-score) [9]: 1.2
- glycan array binding signal (z-score) (Gal(a1-4)Gal(b1-4)Glc): 2.12
- glycan array binding signal (z-score) (Gal(b1-3)Gal): -0.289
- glycan array binding signal (z-score) (Gal(b1-3)GalNAc(b1-3)Gal): -0.312
- glycan array binding signal (z-score) [10]: 2.24
- glycan array binding signal (z-score) [11]: 0.089
- glycan array binding signal (z-score) [12]: -0.111
- glycan array binding signal (z-score) (Gal(b1-4)GlcNAc): -0.853
- glycan array binding signal (z-score) [13]: -0.212
- glycan array binding signal (z-score) [14]: -0.488
- glycan array binding signal (z-score) [15]: 1.51
- glycan array binding signal (z-score) [16]: 2.51
- glycan array binding signal (z-score) [17]: -0.381
- glycan array binding signal (z-score) (Gal3S(b1-3)GalNAc): 1.67
- glycan array binding signal (z-score) [18]: 6.1
- glycan array binding signal (z-score) (Gal4S6S(b1-4)GlcNAc): 0.828
- glycan array binding signal (z-score) (GalNAc(b1-3)Gal): 1.25
- glycan array binding signal (z-score) (GalNAc(b1-4)GlcNAc): 2.48
- glycan array binding signal (z-score) [19]: 0.738
